Assay [1] is described as follows: ATG_XTT_Cytotoxicity: Cytotoxicity Assessment in the Attagene TRANS-FACTORIAL HepG2 Assay (AID 2283584). The method, boiled down: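 Transfect HepG2 with GAL4-UAS reporter units, dose compound, incubate 24 h, then measure viable cell number by XTT. Fit concentration response against DMSO baseline.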
Assay [2] in a line: TOX21_p53_BLA_p2_viability: Viability Assessment in the Tox21 HCT-116 p53 Agonism Beta-lactamase Assay, Phase 2 (AID 2283591).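 Note: actives lower the ATP signal meaning cytotoxicity.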 In a few lines:
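Cytotoxicity readout: CellTiter-Glo ATP luminescence, 30 min at room temperature, after the beta-lactamase read. Cells were HCT116 exposed 16 h at 37C to compounds pin-transferred at 217-fold dilution from DMSO stocks.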

In assay [3] the target is Cellular tumor antigen p53 (Homo sapiens) (UniProt P04637). Put plainly: TOX21_p53_BLA_p2_ratio: Tox21 HCT-116 p53 Agonism Beta-lactamase Assay, Ratio, Phase 2 (AID 2283592). The method, boiled down:
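An inducible beta-lactamase reporter in HCT116 cells signals p53 pathway activation. After 16 h chemical exposure at 37C, cells load CCF4-AM substrate for 2 h at room temperature; activity is the cleaved/uncleaved emission ratio relative to DMSO.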

Assay [4] is described as follows: TOX21_p53_BLA_p3_viability: Viability Assessment in the Tox21 HCT-116 p53 Agonism Beta-lactamase Assay, Phase 3 (AID 2283593).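 Note: cells exposed to compound for 16 h before reading.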 In a few lines: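 Cellular ATP was quantified by CellTiter-Glo luminescence, read after 30 min at room temperature. Beforehand, HCT116 cells (4000/well) received compound 5 h post-seeding, 217-fold diluted from DMSO, then incubated 16 h at 37C.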

The target in assay [5] is Cellular tumor antigen p53 (Homo sapiens) (UniProt P04637). The assay is described as follows: TOX21_p53_BLA_p3_ratio: Tox21 HCT-116 p53 Agonism Beta-lactamase Assay, Ratio, Phase 3 (AID 2283596). The method, boiled down:
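HCT116 p53-bla cells (4000/well) given compound in DMSO (217-fold dilution) after 5 h, incubated 16 h at 37C. CCF4-AM substrate 2 h at room temperature; 460/530 nm emission ratio, gain fitted against DMSO.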

A short description of assay [6]: TOX21_p53_BLA_p5_viability: Viability Assessment in the Tox21 HCT-116 p53 Agonism Beta-lactamase Assay, Phase 5 (AID 2283600). In a few lines: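 Counter-readout for cytotoxicity: ATP-dependent luminescence from CellTiter-Glo, read in the beta-lactamase wells after 30 min at RT, following a 16 h compound exposure at 37C.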
Assay [7] has as its target Cellular tumor antigen p53 (Homo sapiens) (UniProt P04637). Put plainly: TOX21_p53_BLA_p4_ratio: Tox21 HCT-116 p53 Agonism Beta-lactamase Assay, Ratio, Phase 4 (AID 2283601). The method, boiled down:
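Signal is the blue/green (460nm/530nm) ratio of cleaved versus uncleaved CCF4-AM substrate, read after 2 h substrate loading. Cells were HCT116 carrying the p53-responsive beta-lactamase reporter, dosed 16 h at 37C, 5% CO2; CellTiter-Glo measured in parallel.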

A short description of assay [8]: TOX21_p53_BLA_p4_viability: Viability Assessment in the Tox21 HCT-116 p53 Agonism Beta-lactamase Assay, Phase 4 (AID 2283597).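 Note: hits lower the luminescence signal meaning cytotoxicity.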 The method, boiled down: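 Compound exposure of HCT116 cells lasts 16 h at 37C, 5% CO2, with DMSO stocks diluted 217-fold. Cellular ATP is then quantified by CellTiter-Glo luminescence after 30 min at room temperature.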
The target in assay [9] is Cellular tumor antigen p53 (Homo sapiens) (UniProt P04637). The assay is described as follows: TOX21_p53_BLA_p5_ratio: Tox21 HCT-116 p53 Agonism Beta-lactamase Assay, Ratio, Phase 5 (AID 2283599). The method, boiled down: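 Beta-lactamase reporter ratio (blue 460 nm over green 530 nm, 405 nm excitation) after 2 h CCF4-AM loading, in HCT-116 cells exposed 16 h at 37 C to compounds pinned at 217-fold dilution. Increases relative to DMSO baseline scored.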

As usually defined, the AC50 is the concentration giving half of the maximal activity seen.

Inconclusive results are not listed. Calls of active or inactive are those of the source. Rule for the calls: active = hit-call score of the fitted dose curve at least 0.9, where 1 is the maximum; inconclusive = response in the unintended direction; inactive = score below 0.9.

Chain of Cellular tumor antigen p53 (Homo sapiens) (P04637 whole entry, looked up): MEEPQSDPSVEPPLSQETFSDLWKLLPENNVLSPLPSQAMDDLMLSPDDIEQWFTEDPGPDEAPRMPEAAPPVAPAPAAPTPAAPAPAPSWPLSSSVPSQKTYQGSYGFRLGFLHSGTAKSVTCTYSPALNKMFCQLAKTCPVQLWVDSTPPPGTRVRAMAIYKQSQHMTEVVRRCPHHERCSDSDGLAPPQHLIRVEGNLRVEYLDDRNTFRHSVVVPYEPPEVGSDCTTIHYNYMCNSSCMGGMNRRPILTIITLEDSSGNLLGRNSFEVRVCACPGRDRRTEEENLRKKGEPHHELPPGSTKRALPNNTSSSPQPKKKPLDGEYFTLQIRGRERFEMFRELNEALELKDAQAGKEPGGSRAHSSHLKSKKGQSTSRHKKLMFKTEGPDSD

As for `C=C1C2CCC(C2)C1(C)C` (stereo not drawn), the outcome in assay [1], in assay [2], in [3], in assay [4], in assay [5] and in assay [6] was inactive. For the same compound, the result in assay [7] was inactive.

Regarding `Nc1cccc(C(F)(F)F)c1`, the outcome in [1], in [2], in assay [3], in [4], in assay [5] and in assay [8] was inactive. For the same compound, the result in assay [7] was inactive.

As for `CCC(CO)CO`, the result in [1], in assay [2], in [3], in assay [4], in assay [5] and in [8] was inactive. The result in [9] and in assay [7] was inactive.

With `CCCCCCOc1cc(C)c(O)c(C)c1C`, the compound was classed as inactive in [1], in assay [2], in assay [3], in assay [4] and in assay [9]. The values for the AC50 in [8] and in assay [7] were 46.1 µM (active) and 82.5 µM (active), respectively.

Turning to `CCCCCCCCCCC=CC#N`, the result in assay [1], in assay [2], in [3], in assay [4], in assay [5] and in [9] was inactive. Besides, the compound was classed as inactive in assay [6] and in assay [7].

With `CC(=O)NS(=O)(=O)c1ccc(N)cc1`, the call in assay [1], in assay [2], in [3], in assay [4], in assay [5] and in assay [8] was inactive. Besides, the outcome in assay [9], in assay [6] and in assay [7] was inactive.

For `COc1ccc(C(Cl)=C(c2ccc(OC)cc2)c2ccc(OC)cc2)cc1`, the call in assay [1], in [2], in assay [3], in assay [4], in assay [5] and in assay [8] was inactive. The outcome in assay [6] and in assay [7] was inactive.

In the case of `NCCCN1CCN(CCCN)CC1`, the result in assay [1], in [2], in [3], in assay [4], in [5] and in [8] was inactive. In addition, the outcome in assay [7] was inactive.

Consider `O=C(Nc1ccccc1)c1ccccc1O`, for which the call in [1], in assay [2], in assay [4], in assay [5], in assay [8] and in [9] was inactive. The call in assay [6] and in [7] was inactive. Further, in assay [3], the AC50 was 57 µM (active).

Consider `COc1cc(C)ccc1C(C)C`, for which the call in assay [1], in assay [2], in [3], in [4], in [5] and in assay [9] was inactive. Besides, the call in assay [6] and in [7] was inactive.

Turning to `CCCOCCOCCOCCO`, the result in assay [1], in assay [2], in [3], in assay [5], in assay [8] and in [9] was inactive. The compound was classed as inactive in assay [6] and in assay [7].

In the case of `COC(=O)c1cc(Cl)ccc1[N+](=O)[O-]`, the compound was called inactive in [1], in [2], in [3], in assay [5], in assay [9] and in [7].

Turning to `CC(=O)c1ccc2c(c1)CCCC2`, the call in assay [1], in [2], in assay [4], in assay [5] and in assay [7] was inactive.

For the compound `Cc1ccc([N+](=O)[O-])cc1S(=O)(=O)O`, the outcome in [1], in assay [2], in assay [3], in assay [5], in assay [6] and in [7] was inactive.

Consider `O=Cc1ccc(CO)o1`, for which the result in assay [1], in assay [2], in assay [3], in assay [5], in assay [8] and in assay [9] was inactive. Moreover, the call in assay [6] and in assay [7] was inactive.

Consider `c1ccc(CCCc2ccncc2)cc1`, for which the call in assay [1], in assay [2], in assay [3], in [5], in assay [6] and in assay [7] was inactive.

For `CCCCC(CC)COC(=O)c1ccccc1O` (stereo not drawn), the result in [1], in assay [2], in assay [4], in [8], in [6] and in assay [7] was inactive.

With `FC(F)(F)C(=NOCC1OCCO1)c1ccc(Cl)cc1`, the compound was called inactive in [1], in [2], in assay [4], in [5], in assay [8] and in assay [6]. In addition, in assay [7], the result was inactive.

On to `OCCN(CCO)c1ccccc1`, for which the compound was called inactive in [1], in [2], in [4], in assay [9] and in assay [6].

On to `CCOC(=O)CC(C(C)=O)C(C)=O`, for which the compound was called inactive in assay [1], in assay [2], in [4], in assay [5] and in assay [9].

For `O=c1c2ccccc2nnn1CCl`, the compound was called inactive in [1], in [2], in [4], in assay [5], in assay [8] and in assay [9]. Besides, the result in [6] and in assay [7] was inactive.

With `O=C(O)c1cc2ccccc2nc1C(=O)O`, the call in [1], in [2], in assay [3], in assay [9] and in [7] was inactive.

(Values after PubChem BioAssay (EPA / NIEHS).)
